65 compounds from PubChem BioAssay AID623911 (Vanderbilt High Throughput Screening Facility, 2012) can be followed below.

Out of some 2,100 compounds screened, about 770 (37%) were called active.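 Rule for the calls: active = by-eye trace score of 1 for enhancers or -1 for inhibitors, so actives lie on both sides (some results past the limit were not filed as active); inactive = score 0, or 3 fluorescent, or 4 baseline rise.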 This is one part of the list.

This assay deals with G protein-activated inward rectifier potassium channel 2 (Homo sapiens) + G protein-activated inward rectifier potassium channel 1 (Homo sapiens) (UniProt P48051+P48549). Put plainly: GIRK1/2 thallium flux modulators, retest, confirmation, cell-based, HEK293 rmGlu8/hGIRK1/2, FluoZin-2 (AID 623911). The following applies: HEK293 rmGlu8/hGIRK1/2, thallium flux FluoZin-2; actives lie on both sides; glutamate co-added at its EC20 level.
Chain of G protein-activated inward rectifier potassium channel 2 (Homo sapiens) + G protein-activated inward rectifier potassium channel 1 (Homo sapiens) (P48051 whole entry, looked up): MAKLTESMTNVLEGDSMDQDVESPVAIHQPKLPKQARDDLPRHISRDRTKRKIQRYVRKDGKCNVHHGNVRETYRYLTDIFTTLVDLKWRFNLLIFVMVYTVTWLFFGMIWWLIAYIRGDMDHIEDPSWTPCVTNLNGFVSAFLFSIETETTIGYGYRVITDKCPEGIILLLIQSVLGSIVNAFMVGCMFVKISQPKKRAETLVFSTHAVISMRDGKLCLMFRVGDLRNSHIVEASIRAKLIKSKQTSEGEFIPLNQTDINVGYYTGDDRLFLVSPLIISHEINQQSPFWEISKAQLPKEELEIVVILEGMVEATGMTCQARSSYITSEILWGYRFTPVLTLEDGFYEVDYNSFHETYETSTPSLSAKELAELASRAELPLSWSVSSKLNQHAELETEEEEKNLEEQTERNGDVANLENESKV
Chain of G protein-activated inward rectifier potassium channel 2 (Homo sapiens) + G protein-activated inward rectifier potassium channel 1 (Homo sapiens) (P48549 whole entry, looked up): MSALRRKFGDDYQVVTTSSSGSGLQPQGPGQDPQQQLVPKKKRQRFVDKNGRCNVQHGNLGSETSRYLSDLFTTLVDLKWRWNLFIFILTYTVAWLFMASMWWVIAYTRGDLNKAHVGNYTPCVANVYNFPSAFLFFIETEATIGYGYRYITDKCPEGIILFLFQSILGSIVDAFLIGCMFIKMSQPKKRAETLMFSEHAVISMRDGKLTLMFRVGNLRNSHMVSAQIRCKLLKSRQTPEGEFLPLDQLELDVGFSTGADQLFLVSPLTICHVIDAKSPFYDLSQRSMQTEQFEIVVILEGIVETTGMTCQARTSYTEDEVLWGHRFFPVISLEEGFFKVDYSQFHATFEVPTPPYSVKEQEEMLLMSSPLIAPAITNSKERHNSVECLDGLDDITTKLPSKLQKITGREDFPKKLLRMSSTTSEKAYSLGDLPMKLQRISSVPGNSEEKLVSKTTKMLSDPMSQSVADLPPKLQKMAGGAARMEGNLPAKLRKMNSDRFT
`O=C(Nc1nncs1)c1ccccc1NS(=O)(=O)c1cccs1`: the manual score is 0 (inactive). As for `CCC(/C=N/NC(=O)C1COc2ccccc2O1)CC` (stereo not given), the figure is 1 (active). As for `O=C(NNC(=O)c1cccnc1SCc1cccc([N+](=O)[O-])c1)c1ccccn1`, the figure is 0 (inactive). For `O=C(Cc1csc(Nc2nc(=S)[nH]c3ccccc23)n1)NCc1cccc(Cl)c1`, the manual score was 1 (active).

With `Cc1ccc(NC(=O)CN2c3cccc4cccc(c34)S2(=O)=O)cc1S(=O)(=O)N1CCOCC1`, the manual score was 1 (active). As for `CCC1CCCN1Cn1cnc2c([nH]c3ccc(OC)cc32)c1=O` (stereo not given), the figure is 0 (inactive); as for `CCOc1cc2[nH]c(=S)n(C(C)C)c(=O)c2cc1OCC`, 1 (active). As for `CCn1c(-c2ccc(-c3ccccc3)cc2)c[nH]c1=S`, the figure is 0 (inactive); as for `Cc1ccc2cccc(NC(=S)NC(=O)c3ccn(C)n3)c2n1`, 0 (inactive).

Take `COC(=O)c1sc(NC(=S)NC(=O)c2ccccc2)nc1C`: the manual score is 1 (active). Then `CC1CN(C2CC(C)(C)NC(C)(C)C2)CCC1=O` (stereo not given), with 0 (inactive). As for `CC1CCCC(n2c(=S)[nH]c3ccccc3c2=O)C1C` (stereo not given), the figure is 3 (inactive). Regarding `Cn1cccc1/C=N/n1c(-c2ccc(C(C)(C)C)cc2)n[nH]c1=S`, the manual score is 0 (inactive). With `CC(C)NC(=O)c1nc2ccccc2s1`, the manual score is 0 (inactive). As for `COCCNC(=O)CN1C(=O)CSc2ncccc21`, the figure is 1 (active). Take `S=c1[nH]nc(-c2cc3ccccc3o2)n1Cc1ccccc1`: the manual score was 0.5 (inactive).

In the case of `CN(C(=S)NC(=O)CCCOc1ccc(Cl)cc1Cl)c1ccccc1`, the manual score is 0 (inactive). Then `CCCOc1cccc(OCCSc2nc(C)cc(=O)[nH]2)c1`, with 0 (inactive); and `O=C(COc1ccc(Br)cc1Br)NC(=S)N1CCCc2ccccc21`, with 0 (inactive); and `CCOC(=O)c1ccccc1NC(=O)CSc1nnc(Cc2cccn2C)n1-c1ccc(C)cc1`, with -1 (active). As for `COC(=O)[C@H](Cc1ccccc1)NC(=O)NCCC1=CCCCC1`, the figure is 1 (active); as for `CCOC(=O)N1CCC(n2c(=S)[nH]c3ccccc3c2=O)CC1`, 0 (inactive); as for `O=c1[nH]c2ccc(Cl)cc2c(=O)n1Cc1ccco1`, 0 (inactive). Then `COc1ccccc1NC(=O)COc1ccc(C(F)(F)F)cc1[N+](=O)[O-]`, with 0 (inactive); and `S=C(Nc1ccccc1Oc1ccccc1)Nc1cccc(Cl)c1Cl`, with 1 (active); and `Cc1ccc(OCC(=O)NNC(=O)C(C)Sc2ncnc3sc(C)c(C)c23)cc1` (stereo not given), with 1 (active).

`CCOC(=O)CC1=C(C(=O)OCC)C(c2cccs2)C(C#N)=C(N)O1` (stereo not given): the manual score is 0 (inactive). Turning to `O=C(O)C1C2C=CC3(CN(C4CCCC4)C(=O)C13)O2` (stereo not given), the manual score is 0 (inactive). Then `CCCCn1c(SCC(=O)NCc2ccco2)nc2ccccc2c1=O`, with 0.5 (inactive); and `CC(C)CNC(=S)NNC(=O)c1csc2c1CCC(C)C2` (stereo not given), with 0 (inactive). On to `COc1ccc2cc(Br)ccc2c1CC(=O)NC1CC(C)(C)NC(C)(C)C1`, for which the manual score is 0 (inactive). As for `CCn1c(SCC(=O)Nc2oc(-c3ccccc3)c(-c3ccccc3)c2C#N)nnc1-c1ccco1`, the figure is 0 (inactive); as for `O=C1NC(=O)/C(=C\c2ccccc2Oc2ccc(F)c(F)c2)S1`, 0 (inactive).

Regarding `Cc1ccccc1NC(=O)C(=O)NC(C)CCc1ccccc1` (stereo not given), the manual score was 0 (inactive). As for `O=C(Nc1nnc(-c2ccc3c(c2)CCCC3)o1)C1COc2ccccc2O1` (stereo not given), the figure is 1 (active). Then `Cc1cccc(CSc2cccc3cccnc23)c1`, with 0 (inactive); and `CC(C)CCn1c(SCC#N)nc2c(sc3ccccc32)c1=O`, with 0 (inactive). On to `CC1=C(C(=O)Nc2cccnc2)C(c2ccc3c(c2)OCO3)C2=C(CCCC2=O)N1` (stereo not given), for which the manual score was -0.5 (inactive). For the compound `CCOc1ccc(-n2c(SC(C)C(=O)OC)nc3c(c2=O)SCC3)cc1` (stereo not given), the manual score is -1 (active).

As to `O=C(CCn1c(=O)oc2ccccc21)N1CCN(c2ccccc2Cl)CC1`, the manual score was -1 (active).

For `CCCCOc1ccc(C(=O)OC2CC(C)N(C)CC2C)cc1` (stereo not given), the manual score is -1 (active). As for `COc1cc(C)ccc1OCCOc1cc(C)ccc1Cl`, the figure is 0 (inactive). Then `CCC(=O)n1nc(-c2cccnc2)nc1NCc1ccc(OC)cc1`, with 0 (inactive); and `CCOC(=O)c1ccccc1NC(=O)CSc1nnc(COc2ccccc2C)n1C`, with -1 (active); and `Cc1cc(C(=O)CSc2n[nH]c(N)n2)c(C)n1-c1cc(F)ccc1F`, with 0 (inactive). Then `COC(=O)c1ccc(NC(=S)NC(=O)c2c(Cl)cnn2C)cc1`, with 1 (active); and `COC(=O)c1ccc(C(=O)NC(=S)Nc2nc3c(s2)CCCC3)cc1`, with 1 (active).

With `Cc1ccccc1CNC(=O)Nc1cccs1`, the manual score is 1 (active). As for `C#CCSc1nnc(-c2cccc3ccccc23)o1`, the figure is 0 (inactive); as for `Cc1ccc(NC(=S)c2nc3ccccc3[nH]2)c(C)c1`, 1 (active). Then `Cc1ccc(-c2[nH]nc3c2C(c2ccoc2)C(C#N)=C(N)O3)cc1C` (stereo not given), with 0 (inactive); and `Cc1onc(-c2ccccc2)c1C(=O)NNC(=S)NC(=O)c1ccc(Br)cc1`, with 1 (active); and `Cc1ccccc1C(=O)NC(=S)Nc1ccc(Oc2ccc(Cl)cc2)cc1`, with 0 (inactive).

For `COC(=O)c1ccccc1NC(=S)NC(NC(=O)c1ccco1)C(Cl)(Cl)Cl` (stereo not given), the manual score is 0 (inactive).

On to `COC(=O)c1ccccc1NC(=S)NC(=O)c1ccccc1`, for which the manual score was 1 (active). Then `Cc1ccccc1C(=O)NC(=S)NCCc1ccccc1`, with 0 (inactive); and `O=C1CC(c2ccncc2)c2cc3c(cc2N1)OCCO3` (stereo not given), with 0 (inactive). As for `CC1(C)CC(c2nc(-c3ccc(Br)cc3)cs2)CCS1` (stereo not given), the figure is 0 (inactive); as for `COc1ccc(N(CC(=O)NCCSc2ccccn2)S(C)(=O)=O)cc1Cl`, 0 (inactive); as for `COc1ccc(-c2nnc(NC(=O)c3ccc(S(=O)(=O)N4CCc5ccccc5C4)cc3)o2)cc1`, 0 (inactive). For `COC(=O)C1=NN(C(=O)c2ccc(C)cc2)C(O)(c2ccc(Cl)cc2)C1` (stereo not given), the manual score is 1 (active).

As for `S=C1Nc2ccccc2Sc2ccc(Cl)cc21`, the manual score is 0 (inactive). As for `COC(=O)C(NC(=O)COc1ccccc1)(Nc1nc2c(s1)CCCC2)C(F)(F)F` (stereo not given), the figure is -1 (active); as for `CNC(=S)N=Nc1c(O)[nH]c2ccc(C(C)C)cc12`, 0 (inactive); as for `CCOC(=O)c1c(C)[nH]c(C(=O)COC(=O)CNC(=O)c2ccc(Cl)cc2)c1C`, 0 (inactive).
